Only some compounds are listed: those with a hit (about 3.9% of all), similar ones and a draw of the others.
HepG2 tox: kills HepG2 cells in TGF-b inhibitor counter-screen; 410,000 compounds, 0.76% hits; Potency, µM (doses to about 46.1 µM), without a hit: at the highest dose activity change, negative = cytotoxicity, usual class: cytotoxic; HepG2 CAGA-GFP viability, ATP luminescence, 18 h
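CellTiter-Glo luminescence gave cytotoxicity after 18 hours at 37 degrees C. The cells were HepG2 CAGA-GFP in 1% FBS DMEM, stimulated with 500 pg/mL TGF-beta after compound addition. %Activity was normalised to no-cell wells (complete cell-killing) and DMSO (no toxicity), and curves were fitted and classified.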
ATXN2 expr inh: reduces ATXN2 reporter expression in HEK-293 cells; HEK-293 ATXN2-luciferase reporter, luminescence, 24 h; Potency, µM (titrated, usually from 57 µM), inactives show top-dose activity change, negative = inhibition, hits mostly inhibitors; 360,000 compounds, 0.72% hits; also: % is scaled to controls: 0 for no effect and ±100 for the full control effect; nearly all actives have a fitted effect of over 55% in size
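ATXN2-luciferase reporter cells (luciferase flanked by upstream and downstream ATXN2 gene portions) were treated 24 h at 37 °C with compounds at up to 57 uM. SteadyGlo luminescence gave expression; GF-AFC fluorescence gave viability.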
S2 tox: viability counter-screen for ATXN expression inhibitors. S2 cells (HEK-293 line with an ATXN2-luciferase reporter) viability, CellTiter-Fluor protease fluorescence, 24 h. Potency, µM (highest dose often 56.7 µM), usual class: cytotoxic. 400,000 compounds, 0.49% hits; also: nearly all actives have a fitted effect of over 40% in size
HT1080 IDH1KD tx: toxicity to HT-1080 IDH1 knockdown cells (counter line). Potency, µM (top dose mostly 46.1 µM), for inactives: top-dose activity, negative = toxicity, usual class: cytotoxic. HT-1080 IDH1 knockdown viability, ATP luminescence, 48 h. AID 686971. 360,000 compounds, 2% hits;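 also: 0% = DMSO wells and -100% = cell-free medium wells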
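IDH1KD HT-1080 cells, 750/well, RPMI + 5% FBS; compound pinned after 2 h settling; 48 h, 37 °C; CellTiter-Glo luminescence; % activity normalised to DMSO and no-cell wells; curves fitted, classed by r2 and efficacy.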
TGFb inhibitor: TGF-b pathway inhibition; 410,000 compounds, 1.2% hits; Potency, µM (series often up to 46.1 µM), without a hit: at the highest dose activity, negative = inhibition, usual class: inhibitors; HepG2 CAGA-GFP TGF-b/SMAD3 reporter, GFP fluorescence, 18 h; TGF-beta stimulated, 500 pg/mL final; AID 588855; also: % is scaled to controls: 0 for no effect and ±100 for the full control effect; nearly all actives have a fitted effect of over 65% in size
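Per well, imaged GFP fluorescence of HEPG2 CAGA-GFP cells gives the signal; cells get compound, then TGF-beta (500 pg/mL final), 18 h at 37 degrees C; %Activity versus -TGF-beta and +DMSO controls.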
HT1080-NT tox: kills 2HG-producing HT-1080-NT fibrosarcoma cells. Potency, µM (highest dose often 46.1 µM), inactives show top-dose activity, negative = less viability, most hits filed as cytotoxic. HT-1080-NT fibrosarcoma viability, CellTiter-Glo ATP luminescence, 48 h. 360,000 compounds, 1.6% hits. AID 686970;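 also: NT is the 2HG producing partner of a matched IDH1 knockdown line; 0% = DMSO-treated cells and -100% = media-only wells without cells; nearly all actives have a fitted effect of over 55% in size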
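HT-1080-NT fibrosarcoma cells (2HG-overproducing), 750 cells/well in RPMI with 5% FBS, dosed after 2 h and incubated 48 h at 37C. CellTiter-Glo luminescence normalized to DMSO and no-cell wells; concentration-response curves fitted and classed.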
An asterisk follows results filed as active; ! = not active in a repeat. Calls follow the shape of the dose curve; as a rule, active = well fitted curve in the direction sought with a large enough effect; inconclusive = small, poorly fitted or top-dose-only effect, or another doubt; inactive = no such curve, though single readings can be large; an effect the other way counts as inactive or inconclusive. Potency is read from the fitted curve at half-maximal effect.

Results for Cc1sccc1Br ?
ATXN2 expr inh: 5%; S2 tox: inactive

What do the screens show for `C/C=C(\C)C(=O)OC1c2c(ccc3ccc(=O)oc23)OC(C)(C)C1OC(C)=O` (configuration not stated)?
HepG2 tox: -23%; ATXN2 expr inh: -8%; S2 tox: inconclusive; HT1080 IDH1KD tx: 11%; TGFb inhibitor: 3%; HT1080-NT tox: 8%

Results for O=C(N[C@@H]1CCC(=O)N(CC[C@H](Sc2ccc(Br)cc2)c2ccccc2)CC1)OCc1ccccc1 ?
HepG2 tox: 3%; ATXN2 expr inh: -32%; S2 tox: inconclusive; HT1080 IDH1KD tx: -3%; TGFb inhibitor: inconclusive; HT1080-NT tox: -7%

How did COc1ccc(Cl)cc1-c1cc2c(c(OC)c1)OCCN(Cc1cccn1-c1nccs1)C2 do in these assays?
S2 tox: inactive

What do the screens show for `O=C(NCCc1ccccc1Cl)C1CCN(c2nc3ccccc3nc2C(F)(F)F)CC1`?
HepG2 tox: -10%; ATXN2 expr inh: -4%; S2 tox: inactive; TGFb inhibitor: -26%

How did CCCCCc1cc(=O)oc2c(C(CCN(CC)CC)c3ccc(OC)cc3)c(OC)cc(OC)c12 (configuration not stated) do in these assays?
HepG2 tox: -101%; ATXN2 expr inh: inconclusive; S2 tox: 32µM*; HT1080 IDH1KD tx: -21%; TGFb inhibitor: inconclusive; HT1080-NT tox: inconclusive

What do the screens show for `CN(C)S(=O)(=O)c1cccc(NC(=O)c2ccc(COc3ccccc3)cc2)c1`?
HepG2 tox: -33%; ATXN2 expr inh: inconclusive; S2 tox: 13µM*; HT1080 IDH1KD tx: -1%; TGFb inhibitor: -21%; HT1080-NT tox: inconclusive

Results for CCCCc1nn2c(=O)cc(COC(=O)c3cccc(Cl)c3)nc2s1 ?
HepG2 tox: -1%; ATXN2 expr inh: -5%; S2 tox: inactive; TGFb inhibitor: inconclusive

What do the screens show for `CC1(C(=O)NCC2CC2)Cc2c(-c3cccc(C(F)(F)F)c3)ccnc2O1` (configuration not stated)?
HepG2 tox: -16%; ATXN2 expr inh: -31%; S2 tox: inactive; HT1080 IDH1KD tx: 21µM*; TGFb inhibitor: inconclusive; HT1080-NT tox: inconclusive

What do the screens show for `CC(C)OC(=O)C(=O)NNc1ccccc1`?
HepG2 tox: 5%; ATXN2 expr inh: inconclusive; S2 tox: inactive; HT1080 IDH1KD tx: 9.2µM*; TGFb inhibitor: -1%; HT1080-NT tox: 7.3µM*

Results for Cc1cccc(/C=N/NC(=O)Cc2ccc(Cl)cc2)c1O ?
HepG2 tox: -49%; S2 tox: inconclusive; HT1080 IDH1KD tx: inconclusive; TGFb inhibitor: inconclusive; HT1080-NT tox: -27%

Results for COCCNc1nc(NCCOc2ccccc2Cl)c2sc(-c3ccccc3)cc2n1 ?
HepG2 tox: 14µM*; ATXN2 expr inh: 0%; S2 tox: inconclusive; HT1080 IDH1KD tx: inconclusive; TGFb inhibitor: inconclusive; HT1080-NT tox: inconclusive

Results for O=C1C(c2ccccc2)=[N+]([O-])c2ccccc21 ?
HepG2 tox: 11µM*; ATXN2 expr inh: inconclusive; S2 tox: inconclusive; HT1080 IDH1KD tx: inconclusive; TGFb inhibitor: inconclusive; HT1080-NT tox: inconclusive

How did CCCCN(CC)Cc1ccc(CNC(=O)Nc2ccccc2)o1 do in these assays?
HepG2 tox: -20%; ATXN2 expr inh: -17%; S2 tox: inactive; HT1080 IDH1KD tx: 14µM*; TGFb inhibitor: 17%; HT1080-NT tox: 1%

How did CCOc1ccc2cc(S(=O)(=O)N3CCN(C)CC3)ccc2c1 do in these assays?
HepG2 tox: 0%; ATXN2 expr inh: 1%; S2 tox: inactive; HT1080 IDH1KD tx: -1%; TGFb inhibitor: -44%; HT1080-NT tox: -5%

How did COc1cc(CN2CCOc3ccc(CN4CCC(O)(c5cccnc5)CC4)cc3C2)ccc1F do in these assays?
S2 tox: inactive

How did O=C1c2[nH]nc(-c3ccccc3O)c2C(c2ccccc2)N1Cc1ccco1 (configuration not stated) do in these assays?
HepG2 tox: -65%; ATXN2 expr inh: -1%; S2 tox: inconclusive; HT1080 IDH1KD tx: inconclusive; TGFb inhibitor: inconclusive; HT1080-NT tox: inconclusive

How did CCOC(=O)c1c(CCl)nc2ccccc2c1-c1ccccc1 do in these assays?
HepG2 tox: -3%; ATXN2 expr inh: inconclusive; S2 tox: inconclusive; HT1080 IDH1KD tx: -15%; TGFb inhibitor: -16%; HT1080-NT tox: -8%

What do the screens show for `CCOc1cc(/C=N/NC(=O)c2cc(-c3cccc(OC)c3)nc3ccccc23)ccc1O`?
HepG2 tox: -1%; ATXN2 expr inh: inconclusive; S2 tox: inconclusive; HT1080 IDH1KD tx: inconclusive; TGFb inhibitor: inconclusive; HT1080-NT tox: -24%

How did CCC(=O)N1CCc2cc(CNS(=O)(=O)c3cc(Cl)ccc3OC)ccc21 do in these assays?
HepG2 tox: 0%; TGFb inhibitor: -7%

What do the screens show for `O=C(/C=C/c1ccncc1)c1ccc(NC(=O)c2ccccc2F)cc1`?
HepG2 tox: 5µM*; ATXN2 expr inh: -14%; S2 tox: inconclusive; HT1080 IDH1KD tx: 9.2µM*; TGFb inhibitor: 13µM*; HT1080-NT tox: 7.3µM*

What do the screens show for `Cc1cccc2sc(N(CCCN(C)C)C(=O)c3ccco3)nc12`?
HepG2 tox: 0%; ATXN2 expr inh: inconclusive; S2 tox: inactive; HT1080 IDH1KD tx: inconclusive; TGFb inhibitor: 0%; HT1080-NT tox: -10%

What do the screens show for `CC(=O)c1cccc(Nc2nc(-c3ccccc3)nc3ccccc23)c1`?
HepG2 tox: 3%; ATXN2 expr inh: -9%; HT1080 IDH1KD tx: inconclusive; TGFb inhibitor: -4%; HT1080-NT tox: -4%

Results for Cc1ccccc1NC(=O)Nc1nnc(N2CCCCCC2)s1 ?
HepG2 tox: 4%; ATXN2 expr inh: 2%; S2 tox: inactive; TGFb inhibitor: -1%

Results for CCCCCCC[N+](CC)(CC)CCCCc1ccc(Cl)cc1 ?
HepG2 tox: -26%; ATXN2 expr inh: 22µM*!; S2 tox: inconclusive; HT1080 IDH1KD tx: 6.5µM*; TGFb inhibitor: 5%; HT1080-NT tox: 6.5µM*

What do the screens show for `COc1ccc(CCNCc2ccc(-c3ccccc3)cc2)cc1OC`?
HepG2 tox: -57%; ATXN2 expr inh: inconclusive; S2 tox: inactive; HT1080 IDH1KD tx: 23µM*; TGFb inhibitor: inconclusive; HT1080-NT tox: 23µM*

How did COC(=O)c1c(NC(=O)c2ccccc2)sc2c1CC(C)(C)NC2(C)C do in these assays?
HepG2 tox: 5%; ATXN2 expr inh: -11%; S2 tox: inactive; HT1080 IDH1KD tx: 0%; TGFb inhibitor: 15%; HT1080-NT tox: -3%

What do the screens show for `C=C1C(=O)OC2C1CCC(C)=C1C(=O)C3OC3(C)C12` (configuration not stated)?
HepG2 tox: 4.5µM*; ATXN2 expr inh: 7.1µM*; S2 tox: 8.9µM*; HT1080 IDH1KD tx: 16µM*; TGFb inhibitor: 4.5µM*; HT1080-NT tox: inconclusive

From PubChem BioAssay
